PubChem BioAssay AID1159580 (chemical genetic matrix, 2015)
In all, about 5,500 compounds went through this assay and about 2,000 (36%) were called active. About 18% were inconclusive and are not listed. No stated cut-off is given here; in the data, active means normalized growth mostly below about 0.91 (no sharp cut-off); inconclusive means no clear call, values can overlap the other calls; inactive means mostly above about 0.92. The list shows a part of the results.

Test: chemical genetic growth profiling, strain panel (AID 1159580);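 further: tested at 20 µM; growth read once vehicle control cultures reached saturation at 30 °C; 1 = growth at the plate median or of vehicle wells; lower values mean less growth of the strain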
Conditions: S. cerevisiae deletion strains, growth OD

Measured: normalized growth

CCOC(=O)C1=C(N)Oc2ccc(Br)cc2C1C(C#N)C(=O)OCC (stereo not drawn)
active: locus YDL101C, strain DUN1, active compounds read low 0.884 | locus YEL061C, strain CIN8, active compounds read low 0.648 | locus YHR030C, strain SLT2, active compounds read low 0.293 | locus YJR075W, strain HOC1, active compounds read low 0.88 | locus YLR039C, strain RIC1, active compounds read low 0.386 | locus YLR085C, strain ARP6, active compounds read low 0.379 | locus YLR262C, strain YPT6, active compounds read low 0.46 | locus YML094W, strain GIM5, active compounds read low 0.669 | locus YMR307W, strain GAS1, active compounds read low 0.667 | locus YNL298W, strain CLA4 (second series), active compounds read low 0.61 | locus YNR030W, strain Alg12, active compounds read low 0.528 | locus YPL241C, strain CIN2, active compounds read low 0.472 | locus YPR135W, strain CTF4, active compounds read low 0.424
inactive: locus YAL013W, strain DEP1, active compounds read low 0.934 | locus YBR229C, strain ROT2, active compounds read low 0.938 | locus YCL061C, strain MRC1, active compounds read low 0.916 | locus YDR150W, strain NUM1, active compounds read low 0.957 | locus YGR078C, strain PAC10, active compounds read low 0.938 | locus YGR229C, strain SMI1, active compounds read low 0.963 | locus YHR087W, strain rtc3, active compounds read low 0.979 | locus YJL187C, strain SWE1, active compounds read low 0.959 | locus YJR043C, strain POL32, active compounds read low 0.983 | locus YLR058C, strain SHM2 (second series), active compounds read low 0.986 | locus YMR219W, strain ESC1, active compounds read low 0.979 | locus YMR263W, strain SAP30, active compounds read low 0.964 | locus YNL153C, strain GIM3, active compounds read low 0.982 | locus YNL322C, strain KRE1, active compounds read low 0.992 | locus YPL055C, strain LGE1, active compounds read low 0.98
